Calls of active or inactive are those of the source. The call rests on the fitted dose curve; in most records, active means well fitted curve in the direction sought with a large enough effect in the repeat runs; inconclusive means weak or mixed curves; inactive means flat fitted curve, though single readings scatter.
Assay: qHTS assay to test for compound auto fluorescence at 460 nm (blue) in HEK293 cells (AID 720678)
Details: blue autofluorescence 405/460 nm; series mostly up to 91.3 µM; fluorescence, % of triamterene: at the top concentration
Summary of the method: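 Intrinsic compound fluorescence is recorded in live HEK293 cultures after overnight incubation at 37C, 5% CO2, using excitation 405 nm and emission 460 nm. Values are referenced to triamterene.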
On the % scale 0 is the no-effect control and ±100 the full control effect.

SMILES | fluorescence, % of triamterene | outcome
CC1CCc2c(N3CCC(O)CC3)c(F)cc3c(=O)c(C(=O)O)cn1c23 (configuration not stated) | -0.104% [at 46 µM] (inactive) | 
Cc1ccc(C(C)NC(=O)[C@@H](NC(=O)OC(C)C)C(C)C)cc1 (some centres not stated) | -0.0984% (inactive) | 
CN(C)CC/C=C1/c2ccccc2COc2ccc(CC(=O)O)cc21 | 0.14% [at 46 µM] (inactive) | 
Cc1cc(C)c(C(=O)O)c(C)c1 | -0.184% (inactive) | 
CC1(C)[C@H]2CC[C@](C)(C2)[C@H]1O | -0.024% [at 95.7 µM] (inactive) | 
COS(=O)(=O)O | 0.0221% (inactive) | 
CC1c2ccccc2CN1NC(=O)c1ccc(Cl)c(S(N)(=O)=O)c1 (configuration not stated) | -0.236% [at 46 µM] (inactive) | 
C=C(C)c1cccc(C(C)(C)N=C=O)c1 | -0.0866% (inactive) | 
C=CCCCCCCCC | 0.02% (inactive) | 
O=S(=O)(O)c1ccc2c(N=Nc3ccc(S(=O)(=O)O)c4ccccc34)c(O)c(S(=O)(=O)O)cc2c1 |  | inactive
CC(C)=CCC[C@@](C)(O)[C@H]1CC=C(C)CC1 | -0.201% [at 46 µM] (inactive) | 
CN(C)CCCCl | -0.125% [at 95.7 µM] (inactive) | 
CCC(=O)c1c(O)cc(O)cc1O | -0.392% [at 46 µM] (inactive) | 
Nc1nc(-c2ccccc2)c(Br)c(=O)[nH]1 | -0.259% [at 46 µM] (inactive) | 
CSc1cnccn1 | 0.0725% (inactive) | 
O=C1c2ccccc2C(=O)c2cc(Cl)ccc21 | -0.0543% [at 3.72 µM] (inactive) | 
CC(C)Nc1ccccc1 | -0.0136% (inactive) | 

SMILES | fluorescence, % of triamterene | outcome
C[C@@H](O)C(=O)O | 0.0271% [at 95.7 µM] (inactive) | 
OC[C@@H](O)C(O)[C@@H](O)CO (some centres not stated) | -0.24% [at 95.7 µM] (inactive) | 
O=C1CCCCO1 | 0.135% (inactive) | 
CCCCOC(=O)[C@H](C)O | -0.053% (inactive) | 
Cn1c(=O)c2[nH]c(Br)nc2n(C)c1=O | -0.0198% [at 46 µM] (inactive) | 
Cc1ccnc(N)c1 | 0.224% (inactive) | 
Cc1cccc(Cl)c1 | -0.0275% (inactive) | 
[O]=[Mo](=[O])=[O] | 0.132% [at 18.6 µM] (inactive) | 
CC1=NN(c2ccc(S(=O)(=O)O)cc2)C(=O)C1 | -0.104% (inactive) | 
CC(C)OC(=O)OCOP(=O)(CO[C@H](C)Cn1cnc2c(N)ncnc21)OCOC(=O)OC(C)C |  | inactive
C/C(CC(C)C)=N\O | 0.0357% (inactive) | 
C=CCCCC | 0.0111% [at 95.7 µM] (inactive) | 
C=C(C)[C@@H]1CC=C(C)CC1 | 0.173% (inactive) | 
CC(CO)(CO)CO | 0.0142% [at 95.7 µM] (inactive) | 
O=C1OCCO1 | -0.139% [at 95.7 µM] (inactive) | 
CC(=O)CC(=O)OC(C)(C)C | -0.0767% (inactive) | 
CC1OCCC1=O (configuration not stated) | 0.127% (inactive) | 

Assay: qHTS assay to test for compound auto fluorescence at 590 nm (red) in HEK293 cells (AID 720679)
Details: red autofluorescence 540/590 nm; series mostly up to 91.3 µM; fluorescence, % of fluorescent control: at the top concentration
Summary of the method: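 Red autofluorescence, HEK293 cells: 2,000 cells/well; attach 4-5 hr 37C; add 23 nL cpd or DMSO; incubate o/n 37C 5% CO2; read Ex540/Em590; Rose Bengal sodium reference.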

SMILES | fluorescence, % of fluorescent control | outcome
CC1CCc2c(N3CCC(O)CC3)c(F)cc3c(=O)c(C(=O)O)cn1c23 (configuration not stated) | -0.788% [at 46 µM] (inactive) | 
Cc1ccc(C(C)NC(=O)[C@@H](NC(=O)OC(C)C)C(C)C)cc1 (some centres not stated) | -0.0165% (inactive) | 
CN(C)CC/C=C1/c2ccccc2COc2ccc(CC(=O)O)cc21 | 0.0089% [at 46 µM] (inactive) | 
Cc1cc(C)c(C(=O)O)c(C)c1 | -0.555% (inactive) | 
CC1(C)[C@H]2CC[C@](C)(C2)[C@H]1O | 0.234% [at 95.7 µM] (inactive) | 
COS(=O)(=O)O | 0.107% (inactive) | 
CC1c2ccccc2CN1NC(=O)c1ccc(Cl)c(S(N)(=O)=O)c1 (configuration not stated) | -1.29% [at 46 µM] (inactive) | 
C=C(C)c1cccc(C(C)(C)N=C=O)c1 | -0.532% (inactive) | 
C=CCCCCCCCC | -0.0539% (inactive) | 
O=S(=O)(O)c1ccc2c(N=Nc3ccc(S(=O)(=O)O)c4ccccc34)c(O)c(S(=O)(=O)O)cc2c1 |  | inactive
CC(C)=CCC[C@@](C)(O)[C@H]1CC=C(C)CC1 | 0.001% [at 46 µM] (inactive) | 
CN(C)CCCCl | -0.382% [at 95.7 µM] (inactive) | 
CCC(=O)c1c(O)cc(O)cc1O | 0.194% [at 46 µM] (inactive) | 
Nc1nc(-c2ccccc2)c(Br)c(=O)[nH]1 | 0.271% [at 46 µM] (inactive) | 
CSc1cnccn1 | 0.0872% (inactive) | 
O=C1c2ccccc2C(=O)c2cc(Cl)ccc21 | -0.785% [at 3.72 µM] (inactive) | 
CC(C)Nc1ccccc1 | 0.0427% (inactive) | 

SMILES | fluorescence, % of fluorescent control | outcome
C[C@@H](O)C(=O)O | -0.093% [at 95.7 µM] (inactive) | 
OC[C@@H](O)C(O)[C@@H](O)CO (some centres not stated) | -0.0261% [at 95.7 µM] (inactive) | 
O=C1CCCCO1 | 0.184% (inactive) | 
CCCCOC(=O)[C@H](C)O | -0.0203% (inactive) | 
Cn1c(=O)c2[nH]c(Br)nc2n(C)c1=O | -0.0632% [at 46 µM] (inactive) | 
Cc1ccnc(N)c1 | -0.247% (inactive) | 
Cc1cccc(Cl)c1 | -0.441% (inactive) | 
[O]=[Mo](=[O])=[O] | 0.419% [at 18.6 µM] (inactive) | 
CC1=NN(c2ccc(S(=O)(=O)O)cc2)C(=O)C1 | -0.266% (inactive) | 
CC(C)OC(=O)OCOP(=O)(CO[C@H](C)Cn1cnc2c(N)ncnc21)OCOC(=O)OC(C)C |  | inactive
C/C(CC(C)C)=N\O | -0.108% (inactive) | 
C=CCCCC | 0.0994% [at 95.7 µM] (inactive) | 
C=C(C)[C@@H]1CC=C(C)CC1 | -0.0967% (inactive) | 
CC(CO)(CO)CO | -0.417% [at 95.7 µM] (inactive) | 
O=C1OCCO1 | 0.0477% [at 95.7 µM] (inactive) | 
CC(=O)CC(=O)OC(C)(C)C | -0.358% (inactive) | 
CC1OCCC1=O (configuration not stated) | -0.361% (inactive) | 

Assay: qHTS assay to test for compound auto fluorescence at 535 nm (green) in HEK293 cells (AID 720680)
Details: green autofluorescence 485/535 nm; series mostly up to 91.3 µM; fluorescence, % of fluorescein: at the top concentration

SMILES | fluorescence, % of fluorescein | outcome
CC1CCc2c(N3CCC(O)CC3)c(F)cc3c(=O)c(C(=O)O)cn1c23 (configuration not stated) | -0.0894% [at 46 µM] (inactive) | 
Cc1ccc(C(C)NC(=O)[C@@H](NC(=O)OC(C)C)C(C)C)cc1 (some centres not stated) | -0.0593% (inactive) | 
CN(C)CC/C=C1/c2ccccc2COc2ccc(CC(=O)O)cc21 | -0.008% [at 46 µM] (inactive) | 
Cc1cc(C)c(C(=O)O)c(C)c1 | 0.0003% (inactive) | 
CC1(C)[C@H]2CC[C@](C)(C2)[C@H]1O | -0.0598% [at 95.7 µM] (inactive) | 
COS(=O)(=O)O | -0.0054% (inactive) | 
CC1c2ccccc2CN1NC(=O)c1ccc(Cl)c(S(N)(=O)=O)c1 (configuration not stated) | -0.0113% [at 46 µM] (inactive) | 
C=C(C)c1cccc(C(C)(C)N=C=O)c1 | 0.0185% (inactive) | 
C=CCCCCCCCC | -0.0395% (inactive) | 
O=S(=O)(O)c1ccc2c(N=Nc3ccc(S(=O)(=O)O)c4ccccc34)c(O)c(S(=O)(=O)O)cc2c1 |  | inactive
CC(C)=CCC[C@@](C)(O)[C@H]1CC=C(C)CC1 | 0.113% [at 46 µM] (inactive) | 
CN(C)CCCCl | -0.277% [at 95.7 µM] (inactive) | 
CCC(=O)c1c(O)cc(O)cc1O | 0.0966% [at 46 µM] (inactive) | 
Nc1nc(-c2ccccc2)c(Br)c(=O)[nH]1 | -0.053% [at 46 µM] (inactive) | 
CSc1cnccn1 | 0.0245% (inactive) | 
O=C1c2ccccc2C(=O)c2cc(Cl)ccc21 | 0.0004% [at 3.72 µM] (inactive) | 
CC(C)Nc1ccccc1 | 0.0571% (inactive) | 

SMILES | fluorescence, % of fluorescein | outcome
C[C@@H](O)C(=O)O | 0.137% [at 95.7 µM] (inactive) | 
OC[C@@H](O)C(O)[C@@H](O)CO (some centres not stated) | 0.0033% [at 95.7 µM] (inactive) | 
O=C1CCCCO1 | -0.0414% (inactive) | 
CCCCOC(=O)[C@H](C)O | -0.0966% (inactive) | 
Cn1c(=O)c2[nH]c(Br)nc2n(C)c1=O | -0.284% [at 46 µM] (inactive) | 
Cc1ccnc(N)c1 | 0.0084% (inactive) | 
Cc1cccc(Cl)c1 | -0.102% (inactive) | 
[O]=[Mo](=[O])=[O] | -0.0315% [at 18.6 µM] (inactive) | 
CC1=NN(c2ccc(S(=O)(=O)O)cc2)C(=O)C1 | -0.242% (inactive) | 
CC(C)OC(=O)OCOP(=O)(CO[C@H](C)Cn1cnc2c(N)ncnc21)OCOC(=O)OC(C)C |  | inactive
C/C(CC(C)C)=N\O | 0.0232% (inactive) | 
C=CCCCC | 0.0112% [at 95.7 µM] (inactive) | 
C=C(C)[C@@H]1CC=C(C)CC1 | -0.113% (inactive) | 
CC(CO)(CO)CO | -0.0333% [at 95.7 µM] (inactive) | 
O=C1OCCO1 | -0.057% [at 95.7 µM] (inactive) | 
CC(=O)CC(=O)OC(C)(C)C | -0.0211% (inactive) | 
CC1OCCC1=O (configuration not stated) | 0.0316% (inactive) | 

Source: PubChem BioAssay (Tox21)
